For 5 sequences, binding signal results are on record in article PMC11006913.

Numbering of substitutions follows the chain as printed.

Assay in all cases: PBM; 200 nM protein, PBS
Common to all, as to conditions: dsDNA, one strand shown

In experiment [1] the target is T1, SIX6 (Homo sapiens, UniProt O95475 114-200, L167I).
T1 sequence: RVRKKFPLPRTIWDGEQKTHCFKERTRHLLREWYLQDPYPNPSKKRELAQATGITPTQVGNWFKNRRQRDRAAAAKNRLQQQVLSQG

In experiment [2] the target is T2, SIX6 (Homo sapiens, UniProt O95475 114-200, L143V).
T2 sequence: T1 sequence with L30V, I54L

Experiment [3] has as its target T3, SIX6 (Homo sapiens, UniProt O95475 114-200, H141N).
T3 sequence: T1 sequence with H28N, I54L

Experiment [4] addresses T4, SIX6 (Homo sapiens, UniProt O95475 114-200, T165P).
T4 sequence: T1 sequence with T52P, I54L

The target of experiment [5] is T5, SIX6 (Homo sapiens, UniProt O95475 114-200, L167M).
T5 sequence: T1 sequence with I54M

The target of experiment [6] is T6, SIX6 (Homo sapiens, UniProt O95475 114-200, L143M).
T6 sequence: T1 sequence with L30M, I54L

Experiment [7] concerns the target T7, SIX6 (Homo sapiens, UniProt O95475 114-200, L143I).
T7 sequence: T1 sequence with L30I, I54L

Experiment [8] addresses T8, SIX6 (Homo sapiens, UniProt O95475 114-200, T165G).
T8 sequence: T1 sequence with T52G, I54L

The target in experiment [9] is T9, SIX6 (Homo sapiens, UniProt O95475 114-200, T139Q).
T9 sequence: T1 sequence with T26Q, I54L

The target of experiment [10] is T10, SIX6 (Homo sapiens, UniProt O95475 114-200, T165A).
T10 sequence: T1 sequence with T52A, I54L

For experiment [11], the target named is T11, SIX6 (Homo sapiens, UniProt O95475 114-200, L167V).
T11 sequence: T1 sequence with I54V

Experiment [12] addresses T12, SIX6 (Homo sapiens, UniProt O95475 114-200).
T12 sequence: T1 sequence with I54L

Experiment [13] deals with T13, SIX6 (Homo sapiens, UniProt O95475 114-200, T165I).
T13 sequence: T1 sequence with T52I, I54L

Consider AGTATCAT, for which the binding signal in experiment [1] is 11.5 upbm affinity estimate (log intensity, higher = more binding, comparable within an allelic series); in experiment [2], 10.5 upbm affinity estimate (log intensity, higher = more binding, comparable within an allelic series); in [3], 11.5 upbm affinity estimate (log intensity, higher = more binding, comparable within an allelic series); in [4], 9.89 upbm affinity estimate (log intensity, higher = more binding, comparable within an allelic series); in [5] it was 10.9 upbm affinity estimate (log intensity, higher = more binding, comparable within an allelic series); in [6] it was 11 upbm affinity estimate (log intensity, higher = more binding, comparable within an allelic series). Besides, the binding signal was 10.6 upbm affinity estimate (log intensity, higher = more binding, comparable within an allelic series) in [7]; 11.5 upbm affinity estimate (log intensity, higher = more binding, comparable within an allelic series) in experiment [8]; 11.4 upbm affinity estimate (log intensity, higher = more binding, comparable within an allelic series) in experiment [9]; 11.4 upbm affinity estimate (log intensity, higher = more binding, comparable within an allelic series) in [10]; 11.3 upbm affinity estimate (log intensity, higher = more binding, comparable within an allelic series) in experiment [11]; 11.2 upbm affinity estimate (log intensity, higher = more binding, comparable within an allelic series) in experiment [12]. The binding signal in experiment [13] is 11.2 upbm affinity estimate (log intensity, higher = more binding, comparable within an allelic series).

Turning to ATTGATAC, the binding signal in experiment [1] is 11.4 upbm affinity estimate (log intensity, higher = more binding, comparable within an allelic series); in [2], 10.5 upbm affinity estimate (log intensity, higher = more binding, comparable within an allelic series); in [3], 11.5 upbm affinity estimate (log intensity, higher = more binding, comparable within an allelic series); in experiment [4] it was 9.95 upbm affinity estimate (log intensity, higher = more binding, comparable within an allelic series); in experiment [5], 10.8 upbm affinity estimate (log intensity, higher = more binding, comparable within an allelic series); in [6], 11.2 upbm affinity estimate (log intensity, higher = more binding, comparable within an allelic series). The binding signal was 10.5 upbm affinity estimate (log intensity, higher = more binding, comparable within an allelic series) in [7]; 11.4 upbm affinity estimate (log intensity, higher = more binding, comparable within an allelic series) in experiment [8]; 11.2 upbm affinity estimate (log intensity, higher = more binding, comparable within an allelic series) in [9]; 11.4 upbm affinity estimate (log intensity, higher = more binding, comparable within an allelic series) in experiment [10]; 11.2 upbm affinity estimate (log intensity, higher = more binding, comparable within an allelic series) in experiment [11]; 11.2 upbm affinity estimate (log intensity, higher = more binding, comparable within an allelic series) in experiment [12]. Moreover, in experiment [13], the binding signal was 11.2 upbm affinity estimate (log intensity, higher = more binding, comparable within an allelic series).

Turning to GAAAGCGC, the binding signal is 8.91 upbm affinity estimate (log intensity, higher = more binding, comparable within an allelic series) in experiment [1]; 8.99 upbm affinity estimate (log intensity, higher = more binding, comparable within an allelic series) in experiment [2]; 8.85 upbm affinity estimate (log intensity, higher = more binding, comparable within an allelic series) in [3]; 9.04 upbm affinity estimate (log intensity, higher = more binding, comparable within an allelic series) in experiment [4]; 8.97 upbm affinity estimate (log intensity, higher = more binding, comparable within an allelic series) in [5]; 8.96 upbm affinity estimate (log intensity, higher = more binding, comparable within an allelic series) in experiment [6]. Besides, the binding signal in experiment [7] is 8.97 upbm affinity estimate (log intensity, higher = more binding, comparable within an allelic series); in [8], 9 upbm affinity estimate (log intensity, higher = more binding, comparable within an allelic series); in experiment [9] it was 9 upbm affinity estimate (log intensity, higher = more binding, comparable within an allelic series); in [10] it was 9.02 upbm affinity estimate (log intensity, higher = more binding, comparable within an allelic series); in [11], 8.93 upbm affinity estimate (log intensity, higher = more binding, comparable within an allelic series); in experiment [12], 8.96 upbm affinity estimate (log intensity, higher = more binding, comparable within an allelic series). Further, in experiment [13], the binding signal is 8.97 upbm affinity estimate (log intensity, higher = more binding, comparable within an allelic series).

For the sequence CCCTCTGC, the binding signal is 8.98 upbm affinity estimate (log intensity, higher = more binding, comparable within an allelic series) in experiment [1]; 8.83 upbm affinity estimate (log intensity, higher = more binding, comparable within an allelic series) in experiment [2]; 9.02 upbm affinity estimate (log intensity, higher = more binding, comparable within an allelic series) in [3]; 8.85 upbm affinity estimate (log intensity, higher = more binding, comparable within an allelic series) in experiment [4]; 8.95 upbm affinity estimate (log intensity, higher = more binding, comparable within an allelic series) in experiment [5]; 9.06 upbm affinity estimate (log intensity, higher = more binding, comparable within an allelic series) in [6]. Moreover, the binding signal in experiment [7] was 8.9 upbm affinity estimate (log intensity, higher = more binding, comparable within an allelic series); in experiment [8] it was 9.1 upbm affinity estimate (log intensity, higher = more binding, comparable within an allelic series); in experiment [9], 9.06 upbm affinity estimate (log intensity, higher = more binding, comparable within an allelic series); in [10] it was 9.06 upbm affinity estimate (log intensity, higher = more binding, comparable within an allelic series); in experiment [11], 8.95 upbm affinity estimate (log intensity, higher = more binding, comparable within an allelic series); in [12], 9.05 upbm affinity estimate (log intensity, higher = more binding, comparable within an allelic series). Also, the binding signal in experiment [13] was 8.97 upbm affinity estimate (log intensity, higher = more binding, comparable within an allelic series).

Turning to TAGTATCA, the binding signal in experiment [1] was 11.3 upbm affinity estimate (log intensity, higher = more binding, comparable within an allelic series); in experiment [2], 10.6 upbm affinity estimate (log intensity, higher = more binding, comparable within an allelic series); in experiment [3], 11.1 upbm affinity estimate (log intensity, higher = more binding, comparable within an allelic series); in experiment [4], 10 upbm affinity estimate (log intensity, higher = more binding, comparable within an allelic series); in experiment [5], 10.8 upbm affinity estimate (log intensity, higher = more binding, comparable within an allelic series); in experiment [6], 11 upbm affinity estimate (log intensity, higher = more binding, comparable within an allelic series). Also, the binding signal in [7] was 10.4 upbm affinity estimate (log intensity, higher = more binding, comparable within an allelic series); in experiment [8], 11.3 upbm affinity estimate (log intensity, higher = more binding, comparable within an allelic series); in experiment [9], 11.3 upbm affinity estimate (log intensity, higher = more binding, comparable within an allelic series); in experiment [10], 11.2 upbm affinity estimate (log intensity, higher = more binding, comparable within an allelic series); in experiment [11], 11.1 upbm affinity estimate (log intensity, higher = more binding, comparable within an allelic series); in experiment [12], 11 upbm affinity estimate (log intensity, higher = more binding, comparable within an allelic series). The binding signal in [13] is 11 upbm affinity estimate (log intensity, higher = more binding, comparable within an allelic series).
